Measured values from paper PMC4336329 (PLoS ONE, 2015).
In all, about 310,000 compounds went through this assay and about 14,000 (4.5%) showed an effect of 50% or more. Effects have a minus sign here. This excerpt belongs to a sample that is enriched for strong results.

target: human ether-à-go-go-related gene (hERG) potassium channel (human, UniProt Q12809); test: primary screen, population patch clamp on CHO cells stably expressing hERG; higher = less effect of the substance
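Note: peak tail current of the secondary pulse compared with the same well before compound.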

Chain of human ether-à-go-go-related gene (hERG) potassium channel (Q12809 whole entry, looked up): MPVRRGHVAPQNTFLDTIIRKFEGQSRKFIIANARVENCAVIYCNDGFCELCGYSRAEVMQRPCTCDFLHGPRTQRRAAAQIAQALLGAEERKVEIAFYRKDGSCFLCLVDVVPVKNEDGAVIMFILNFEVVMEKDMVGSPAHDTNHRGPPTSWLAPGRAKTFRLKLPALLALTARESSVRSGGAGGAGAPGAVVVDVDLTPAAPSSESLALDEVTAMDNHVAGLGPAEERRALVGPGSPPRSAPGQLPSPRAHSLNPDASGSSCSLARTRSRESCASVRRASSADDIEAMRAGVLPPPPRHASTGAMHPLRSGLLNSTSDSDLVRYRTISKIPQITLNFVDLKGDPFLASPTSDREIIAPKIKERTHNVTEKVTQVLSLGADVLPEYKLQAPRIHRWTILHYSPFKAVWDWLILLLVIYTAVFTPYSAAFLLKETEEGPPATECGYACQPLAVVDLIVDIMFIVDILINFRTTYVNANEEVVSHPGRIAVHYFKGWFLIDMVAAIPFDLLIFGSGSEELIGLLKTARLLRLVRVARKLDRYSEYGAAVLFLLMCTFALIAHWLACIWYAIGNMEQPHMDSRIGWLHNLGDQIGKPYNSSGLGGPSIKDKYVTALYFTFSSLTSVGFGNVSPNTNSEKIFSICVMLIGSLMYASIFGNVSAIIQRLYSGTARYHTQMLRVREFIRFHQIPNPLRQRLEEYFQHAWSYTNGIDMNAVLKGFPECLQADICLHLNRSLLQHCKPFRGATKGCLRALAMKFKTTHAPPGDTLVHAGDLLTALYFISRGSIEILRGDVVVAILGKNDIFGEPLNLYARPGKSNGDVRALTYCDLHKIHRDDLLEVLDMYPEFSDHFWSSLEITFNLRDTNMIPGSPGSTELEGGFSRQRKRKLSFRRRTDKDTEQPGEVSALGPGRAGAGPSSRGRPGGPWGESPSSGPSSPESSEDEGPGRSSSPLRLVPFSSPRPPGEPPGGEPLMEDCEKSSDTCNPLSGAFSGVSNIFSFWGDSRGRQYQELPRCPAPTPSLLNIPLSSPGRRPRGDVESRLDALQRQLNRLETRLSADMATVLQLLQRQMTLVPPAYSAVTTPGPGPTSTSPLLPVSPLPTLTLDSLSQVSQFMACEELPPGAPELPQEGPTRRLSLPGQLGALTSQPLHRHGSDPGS

Row | SMILES | hERG current change (%, negative = inhibition) at 10uM [%]
1 | O=C(CSc1nc2ccccc2c(=O)[nH]1)N1CCN(c2ccccc2)CC1 | 14.1
2 | O=C(Cn1ncc2c3ccccc3n(Cc3ccccc3)c2c1=O)NCCCN1CCOCC1 | -45.2
3 | Nc1c(C(=O)CSc2nc(-c3ccccc3)cs2)c(=O)[nH]c(=O)n1C1CC1 | -7.63
4 | COc1ccc(C)cc1Nc1c2c(nc3ccccc13)CCC2 | -56.7
5 | CCOc1ccccc1NC(=O)CSc1nnc(Cn2c(=O)sc3ccccc32)n1C | -61.9
6 | CCS(=O)(=O)Nc1cccc(C2=NN(S(=O)(=O)CC)C(c3ccccc3)C2)c1 (centres unmarked) | 1.69
7 | C/C=C(/C)C(=O)OC1c2c(ccc3ccc(=O)oc23)OC(C)(C)C1OC(C)=O (centres unmarked) | -71.8
8 | CCCCCn1c(=N)n(CC(O)COc2ccccc2OC)c2ccccc21.Cl (centres unmarked) | -81.1
9 | CCCCc1n(CC(=O)c2ccc(Cl)cc2)c2ccccc2[n+]1C.[Br-] | 8.02
10 | COc1cc2c(cc1OC)[C@H](C)N(C(=O)NCc1ccccc1)CC2 | 5.78
11 | Cc1c(CN(C)C)c2c(n1C)C(=O)c1ccc(Br)cc1-2.Cl | -37.3
12 | O=C(OCc1ccc([N+](=O)[O-])cc1)c1cc(S(=O)(=O)N2CCCCC2)ccc1N1CCOCC1 | -75.9
13 | CCOc1ncccc1C(=O)N(CC)CC(=O)NCc1ccc(F)cc1 | 7.12
14 | Nc1nc(SCc2ccc(Cl)cc2)ns1 | -7
15 | COCCC(=O)N1CCC(Oc2ccc(C(=O)NCCCC3CCCC3)cc2)CC1 | -37.3
16 | CCOC(=O)c1[nH]c2ccc(F)cc2c1N=C(C)N(CC)CC | -55.4
17 | O=c1[nH]c(CSc2nnc(COc3ccccc3)n2-c2ccccc2)nc2ccccc12 | -4.92
18 | COc1ccc(N2CCN(Cc3nc(N)nc(N4CCCc5ccccc54)n3)CC2)cc1 | -27.9
19 | Nc1ccc2c(c1)COC2=O | 4.55
20 | c1ccc(CCN2CN=C(Nc3nc4ccccc4s3)NC2)cc1 | -1.49
21 | CC(C)n1c(NCc2nc3ccccc3n2C)nc2ccccc21 | -46.4
22 | CCCCc1oc2c(c(=O)c1C)C(=O)CC(c1ccccc1)C2 (centres unmarked) | -59.8
23 | Brc1ccc(-c2csc(N/N=C/c3cccnc3)n2)cc1 | 19.6

Row | SMILES | hERG current change (%, negative = inhibition) at 10uM [%]
24 | Cc1ccc(C(=O)Nc2c(C)n(C)n(-c3ccccc3)c2=O)cc1S(=O)(=O)N1CCOCC1 | 0.249
25 | O=C1C2C3c4ccccc4C(c4ccccc43)C2C(=O)N1Cc1ccco1 (centres unmarked) | 5.12
26 | CCn1cc(C(=O)N2CCN(c3ccc([N+](=O)[O-])cc3)CC2)c(=O)c2ccc(C)nc21 | -70.9
27 | C=CCn1c(SCC(=O)N2CCCCCC2)nc2ccccc2c1=O | -59.2
28 | COC(=O)c1ccccc1NC(=O)CN1CCCCCC1 | 8
29 | COc1ccc(N2CC(C(=O)OCC(=O)Nc3ccccc3C)CC2=O)cc1 (centres unmarked) | 15.6
30 | O=C(CN1CCCC1)Nc1ccccc1Sc1ccc(Cl)cc1 | -31.1
31 | CCCCCCn1c(CN2CCCCC2C)nc2c1c(=O)n(C)c(=O)n2C (centres unmarked) | -60.5
32 | C(=C\c1ccccc1)/C=N/Nc1nc(N2CCOCC2)nc(N2CCOCC2)n1 | -9.68
33 | Cc1ccc(CSCc2nnc(SCC(=O)N3CCN(c4ccccc4)CC3)n2C)cc1 | -54
34 | CC(=O)N1CCN(C(=O)c2cccc(S(=O)(=O)N3CCN(c4ccc(F)cc4)CC3)c2)CC1 | -20.1
35 | CCCCC(c1nnnn1C1CCCC1)N1CCN(C2CCCCC2)CC1 (centres unmarked) | -69.8
36 | CC(C)Oc1cccc(NC(=O)c2cnccc2C(F)(F)F)c1 | -0.311
37 | CC12CCC(C(=O)N(c3cccc(Cl)c3)C1=O)C2(C)C (centres unmarked) | -4.23
38 | CC(C)Cn1c(N)c(C(=O)COC(=O)C2CC(=O)N(c3ccc4c(c3)OCCO4)C2)c(=O)n(C)c1=O (centres unmarked) | -52.6
39 | CC(C)(C)c1ccc(OCCC(=O)OCC(=O)Nc2cccnc2Cl)cc1 | -2.33
40 | CN1CCC(N2CCN(c3cccc(C(F)(F)F)c3)CC2)CC1 | -12.8
41 | O=c1cc(CN2CCCCC2)nc(C2CC2)[nH]1 | -2.2
42 | Cl.NCCOc1ccccc1-c1ccccc1 | -11.1
43 | O=C(CCc1ccccc1)Nc1ccnn1C1CCN(Cc2ncc[nH]2)CC1 | 19
44 | O=C(C[n+]1ccccc1)N/N=C/c1ccccc1[N+](=O)[O-].[Cl-] | 40.2
45 | C/C(=N\NC(=O)CCc1ccccc1)c1ccc(Br)cc1 | 11
46 | O=C(Nc1ccccc1)N1CCC(c2ccccc2)C1 (centres unmarked) | -4.49

Row | SMILES | hERG current change (%, negative = inhibition) at 10uM [%]
47 | COc1ccc(C2(c3ccc(OC)cc3)NC(=O)N(CC(=O)Nc3ccc(OC(F)F)cc3)C2=O)cc1 | -19.2
48 | CCOC(=O)c1ccccc1NC(=O)COC(=O)c1ccccc1C(=O)N(C)c1ccccc1 | -23.5
49 | CC(=O)N1c2ccc(S(=O)(=O)N3CCC(C(=O)NC4CCC(C)CC4)CC3)cc2CC1C (centres unmarked) | 17.3
50 | O=C(CN1C(=O)NC2(CCc3ccccc32)C1=O)Nc1cc(C(F)(F)F)ccc1N1CCOCC1 (centres unmarked) | -5.15
51 | COCCNC(=O)CN(c1ccc(C)cc1)S(=O)(=O)c1ccccc1 | 9.01
52 | CCN(CC)C(=O)CSc1ncnc2c1cnn2Cc1ccccc1 | -19.9
53 | CC1=C(C(=O)N2CCCC(N3CCN(c4cccc(C(F)(F)F)c4)CC3)C2)OCCO1 (centres unmarked) | -17.9
54 | CC(C)=CCCC(C)N(C=O)C(C)CCC=C(C)C (centres unmarked) | -1.01
55 | O=C(N/N=C/c1ccccc1C(=O)O)c1ccncc1 | 18.3
56 | CN1CCN(C(=S)c2ccc(Br)cc2)CC1 | -35.9
57 | O=C(NCc1ccccc1)c1ccc2c(=O)n(CC3CCCO3)c(=S)[nH]c2c1 (centres unmarked) | -2.39
58 | COC(=O)c1sccc1NC(=S)N1CCCC(C)C1 (centres unmarked) | 14.6
59 | Cc1oc(-c2ccccc2F)nc1CN1CCC(C(=O)NCCC2=CCCCC2)CC1 | -71.8
60 | COc1ccc(NS(=O)(=O)c2cccc(C(=O)NCC3(N(C)C)CCCCC3)c2)cc1 | -40.6
61 | C/C(=N\NC(=O)c1ccc(C)cc1)c1c(C)[nH]n(-c2ccccc2)c1=O | 14.2
62 | CC(/C=N/n1cnnc1)=C\c1ccco1 | -16.9
63 | O=C(C1CCCN(S(=O)(=O)c2ccc(F)cc2)C1)N1CCCCCC1 (centres unmarked) | -24
64 | Cc1c(CNCCc2ccccc2)c(C(=O)O)c(C)n1-c1ccccc1 | 12.1
65 | COc1cccc(CN2CCC(C(=O)N3CCC(C)CC3)CC2)c1.O=C(O)C(=O)O | -11
66 | COC(=O)C(C)Sc1ccc2nnc(-c3ccccc3)n2n1 (centres unmarked) | -30.8
67 | CCN1CCN(c2ccc(NC(=O)c3ccccc3F)cc2Cl)CC1 | -70.1
68 | CC1CCC(C(C)C)C(OC(=O)CSc2nc(N)cc(=O)[nH]2)C1 (centres unmarked) | 12.7
